From PubChem BioAssay (NCI) come the findings set out here.

A short description of assay [1]: NCI Yeast Anticancer Drug Screen. Data for the rad50 strain (AID 155).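 Further: 0% = growth of vehicle-only cultures of the same strain.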 The following applies: S. cerevisiae rad50 strain growth inhibition; at 50.0 µM; stronger effect = higher value. The procedure, abridged: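 Growth of the mutant yeast was measured after compound exposure and referenced to vehicle-treated cultures.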
The nature of assay [2]: NCI Yeast Anticancer Drug Screen. Data for the mec2-1 strain (AID 157). The settings on record: S. cerevisiae mec2-1 strain, at 50.0 µM, stronger effect = higher value. The procedure, abridged: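 Compounds were applied to mec2-1 yeast cells. Their growth was then compared with that of vehicle-treated cultures to give growth inhibition.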
A short description of assay [3]: NCI Yeast Anticancer Drug Screen. Data for the sgs1 mgt1 strain (AID 161).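 Further: 0% = growth of cultures given vehicle only.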 The settings on record: S. cerevisiae sgs1 mgt1 strain, at 50.0 µM, stronger effect = higher value. The method in brief: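 Compounds are added to genetically altered yeast, and growth is compared with cultures given vehicle alone to give percent inhibition.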
A short description of assay [4]: NCI Yeast Anticancer Drug Screen. Data for the cln2 rad14 strain (AID 165).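 Further: 0% = growth equal to vehicle treated cultures.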 The following applies: S. cerevisiae cln2 rad14 strain, at 50.0 µM, stronger effect = higher value. The method in brief:
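Strain: cln2 rad14 yeast, altered in cell cycle control and DNA damage repair. Read-out: growth inhibition vs vehicle.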

The nature of assay [5]: NCI Yeast Anticancer Drug Screen. Data for the bub3 strain (AID 167). The settings on record: S. cerevisiae bub3 mutant strain, at 50.0 µM, stronger effect = higher value. The procedure, abridged: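 Whole-cell yeast assay. The mutant strain was incubated with compounds, and growth inhibition was determined by comparison with vehicle-treated cells.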
A short description of assay [6]: NCI Yeast Anticancer Drug Screen. Data for the mlh1 rad18 strain (AID 175). The following applies: S. cerevisiae mlh1 rad18 strain growth inhibition; at 50.0 µM; stronger effect = higher value. The method in brief:
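A repair-deficient yeast strain is exposed to test compound, and growth is scored relative to vehicle-treated controls.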

The panel holds about 79,000 compounds, 15% with a hit somewhere; the sample as a whole holds those more often. Values without a mark were called inactive. The source made the active and inactive calls. No stated cut-off is given here; in the data, active means growth inhibition above about 70%; inactive means the rest.

Regarding `N/C(=N\c1nc(N)cc(N)n1)Nc1ccc(S(N)(=O)=O)cc1`, the growth inhibition in assay [1] is -15.2%; in assay [2], 4.25%; in assay [3], -6.25%; in assay [4], -32.2%; in assay [5] it was -5.6%; in assay [6], -4.15%.

With `CCCOC(=O)C(=O)OCCC`, the growth inhibition in assay [1] is 2.15%; in assay [2], 21.6%; in assay [3] it was -23.8%; in assay [4], -6%; in assay [5], -11.3%; in assay [6], -9.2%.

Regarding `C=CCN(CC=C)c1ccccc1`, the growth inhibition is 24.1% in assay [1]; 5.6% in assay [2]; 25.4% in assay [3]; 19.2% in assay [4]; 14.6% in assay [5]; 34.4% in assay [6].

With `CN(C)Cc1ccc2ccccc2c1CC(O)(c1ccccc1)c1ccccc1`, the growth inhibition is 26.3% in assay [1]; -2.05% in assay [2]; 9.55% in assay [3]; 2.25% in assay [4]; 0.85% in assay [5]; 7.35% in assay [6].

Regarding `CC(=O)C(C)C(C)=O`, the growth inhibition in assay [1] was -2.95%; in assay [2], 0.7%; in assay [3] it was 1.4%; in assay [4], -21.6%; in assay [5] it was 22.6%; in assay [6], -0.85%.

`Cc1cccc(CBr)c1-c1c(C)cccc1CBr`: the growth inhibition is -19.2% in assay [1]; 10.8% in assay [2]; 10.1% in assay [3]; -31.1% in assay [4]; 27.6% in assay [5]; -0.65% in assay [6].

As for `O=C(c1ccccc1)C1CCC(C(=O)c2ccccc2)C1=O` (stereo not given), the growth inhibition is 15.8% in assay [1]; 14.3% in assay [2]; -8% in assay [3]; 17.9% in assay [4]; 7.3% in assay [5]; -17.2% in assay [6].

In the case of `Cc1cn(C)c2c1-c1oncc1CC2`, the growth inhibition is -4.3% in assay [1]; -14.7% in assay [2]; 5.4% in assay [3]; -7% in assay [4]; -35.3% in assay [5]; 2.3% in assay [6].

Turning to `Cc1c(N=Nc2cccc(Cl)c2)c(-c2ccccc2)nn1C(N)=S`, the growth inhibition was 80.3% (active) in assay [1]; 45% in assay [2]; 96.8% (active) in assay [3]; 12.4% in assay [4]; 91.5% (active) in assay [5]; 92.5% (active) in assay [6].

Consider `COC(=O)Cc1cc(=O)c2cc(C)ccc2[nH]1`, for which the growth inhibition in assay [1] is 0.9%; in assay [2], 3.6%; in assay [3], -2.7%; in assay [4] it was -29.6%; in assay [5], -13.9%; in assay [6], -1.15%.

Turning to `CC(=O)CC(=O)N1C(C)CCCC1C` (stereo not given), the growth inhibition was -12.3% in assay [1]; -36.7% in assay [2]; -7.55% in assay [3]; -0.4% in assay [4]; -18.1% in assay [5]; -18.7% in assay [6].

For the compound `CCOc1ncc(C(O)c2ccc(C)cc2)c(OCC)n1` (stereo not given), the growth inhibition in assay [1] is -1.05%; in assay [2] it was -11.1%; in assay [3] it was -3.75%; in assay [4], -52.6%; in assay [5], 1.4%; in assay [6], -9.8%.

Turning to `COC(=O)C1N=CSCC1(C)O` (stereo not given), the growth inhibition is -4.8% in assay [1]; 15.3% in assay [2]; -25.9% in assay [3]; 12.5% in assay [4]; -2.45% in assay [5]; -16.4% in assay [6].

Consider `CC(C)OCC(O)CNCCN` (stereo not given), for which the growth inhibition was -30.8% in assay [1]; -20.9% in assay [2]; -7.9% in assay [3]; -2.5% in assay [4]; -21% in assay [5]; -0.75% in assay [6].

As for `COC(=O)/C(=N\NC(C)(C)C)C(C(=O)C(=O)Nc1cc(C)ccc1C)c1nc2ccccc2[nH]c1=O` (stereo not given), the growth inhibition in assay [1] is -18.8%; in assay [2], -6.9%; in assay [3], -1.5%; in assay [4], 18.8%; in assay [5], -7.95%; in assay [6] it was -17.8%.

For the compound `C/C(=C\C(=O)c1ccccc1)c1ccccc1`, the growth inhibition was 17.3% in assay [1]; -5.8% in assay [2]; -20.9% in assay [3]; -16.6% in assay [4]; 12.2% in assay [5]; 57% in assay [6].

Regarding `CCOC(=O)C(C)c1nc2ccc(C(F)(F)F)cc2[nH]c1=O` (stereo not given), the growth inhibition in assay [1] was 2.15%; in assay [2] it was 16.7%; in assay [3], 40.4%; in assay [4], 14.2%; in assay [5], 43.4%; in assay [6], 39.5%.

In the case of `Clc1ccc(CNc2ncnc3nc(Cl)[nH]c23)cc1`, the growth inhibition in assay [1] is -14.4%; in assay [2], -14.9%; in assay [3], -4.6%; in assay [4], -41.2%; in assay [5], -10.2%; in assay [6] it was -23.9%.

Take `Cc1cnc2[nH]c(-c3ccc(Cl)cc3)cc(=O)c2c1`: the growth inhibition is -5.65% in assay [1]; -21.6% in assay [2]; -31.9% in assay [3]; -31.4% in assay [4]; -32% in assay [5]; -52.1% in assay [6].

With `CS/C(=N/N=C(\C)c1ccccn1)[Se][Se]/C(=N/N=C(\C)c1ccccn1)SC`, the growth inhibition in assay [1] was 15.7%; in assay [2], -1%; in assay [3], 15.6%; in assay [4], 29.2%; in assay [5] it was -2.5%; in assay [6] it was 30.9%.
